PubChem BioAssay (Tox21)
Results filed as inconclusive are left out. Where a call stands in place of a potency, no number is given. Active and inactive are the calls of the source. Calls come from the whole dose curve; as a rule, active = well fitted cell-killing curve with a large enough effect in the repeat runs; inconclusive = weak or mixed curves, or effect the other way; inactive = flat fitted curve, though single readings scatter.
Potency is the fitted concentration of half-maximal effect.

Assay: cAMP Responsive Elements (CRE) small molecule agonists, cell-based qHTS assay: qHTS cell viability counter screen (AID 2060914); note: nearly all actives have a fitted effect of over 50% in size
Details: CRE-bla HEK293T viability, CellTiter-Glo luminescence, 5 h; series mostly up to 92.4 µM
Outline: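 Cells are seeded and incubated 18 h, treated with compounds in DMSO for 3 h, read for the bla reporter, then given CellTiter-Glo; luminescence is measured after 30 min at room temperature.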
For N#Cc1c(-c2ccc(Cl)cc2)[nH]c(C(F)(F)F)c1Br, the Potency was “inactive”.
In the case of N#CC(Cl)(Cl)Cl, the Potency is reported as “inactive”.
For N#CCc1ccc(Cl)cc1, the Potency was “inactive”.
For c1coc(-c2nc3ccccc3[nH]2)c1, the Potency was “inactive”.
With C#CC1(O)CCCCC1 the Potency was “inactive”.
In the case of Oc1c(I)cc(I)cc1I, the Potency is reported as “inactive”.
In the case of N#C/C(N)=C(/N)C#N, the Potency is reported as “inactive”.
For Cc1cc(C2CC2)nc(Nc2ccccc2)n1, the Potency was “inactive”.
In the case of C=CC(=O)OC, the Potency is reported as “inactive”.
With CC(c1ccccc1)(c1ccc(O)cc1)c1ccc(O)cc1 the Potency was “inactive”.
With CCCCCCCCCCCC[N+](C)(C)CCOc1ccccc1 the Potency was 61.1 µM (active).
For CC(Cc1ccc(O)cc1)NCC(O)c1cc(O)cc(O)c1 (configuration not stated), the Potency was “inactive”.
